The source of these data is ChEMBL document CHEMBL1157539, “Thousands of chemical starting points for antimalarial lead identification” (Nature, 2010).

Holding throughout (format): functional
Experiment [1] concerns Plasmodium falciparum. Kind of experiment: GSK_TCMDC: Inhibition of Plasmodium falciparum 3D7 in whole red blood cells, using parasite LDH activity as an index of growth. Test compounds present at 2uM.
The subject of experiment [2] is Plasmodium falciparum. Kind of experiment: GSK_TCMDC: Inhibition of Plasmodium falciparum Dd2 in whole red blood cells, using parasite LDH activity as an index of growth. Test compounds present at 2uM.
In a further experiment the test system is HepG2. Kind of experiment: GSK_TCMDC: Percent inhibition of human HepG2 cell line. Test compounds present at 10uM.

Values joined by “and” are separate entries in the source; they are usually repeats but may differ in a detail not shown here. Identical values can stand only once.

In the case of `COc1ccc(CN(C2CC2)C(C)C(=O)c2[nH]c(C)c(C(C)=O)c2C)cc1` (centres undefined), the Inhibition came to 98% with Plasmodium falciparum [1], 64% in the experiment with Plasmodium falciparum [2] and 40% with HepG2.
Taken in the same sequence, the figures for `COc1ccc(N(c2nc(-c3cc(Cl)ccc3Cl)cs2)C2CCNCC2)cc1.O=C(O)C(F)(F)F` were 91%, 4% and 17%.
In the case of `O=C(/C=C/c1ccc(Cl)cc1)NC1CCC(CN2CCC(c3c[nH]c4ccccc34)CC2)CC1` (centres undefined), the Inhibition was 99% and 100% in the experiment with Plasmodium falciparum [1]; 90% and 67% in the experiment with Plasmodium falciparum [2]; 40% and 39% in the experiment with HepG2.
As to `CCC1(C)CC(CCNCc2ccccc2O)(c2ccc(C)cc2)CCO1` (centres undefined), the Inhibition in the experiment with Plasmodium falciparum [1] came to 97%; with Plasmodium falciparum [2] it was 66%; in the experiment on HepG2 it was 9%.
`CSc1ccc(C[C@@H](C)NC[C@H](O)c2cccc(Cl)c2)cc1.Cl`: the figures for the Inhibition with Plasmodium falciparum [1], with Plasmodium falciparum [2] and in the experiment with HepG2 were 97%, 96% and 8%, respectively.
Take `CC[C@H]1CN2CC[C@H]1C[C@H]2[C@H](O)c1cc(-c2ccc(C)cc2)nc2ccc(OC)cc12.Cl`: the values for the Inhibition in the experiment with Plasmodium falciparum [1], in the experiment with Plasmodium falciparum [2] and in the experiment with HepG2 were 99%, 99% and 22%, respectively.
`CS(=O)(=O)Nc1ccc2[nH]cc(C3CC4CCC(C3)N4CC3CCC(NC(=O)/C=C/c4ccc(Cl)c(Cl)c4)CC3)c2c1` (centres undefined): the Inhibition worked out at 100% in the experiment with Plasmodium falciparum [1], 50% in the experiment on Plasmodium falciparum [2] and 3% with HepG2.
For the compound `COC(=O)c1ccc(CC(C)NCC(O)c2cccc(C(F)(F)F)c2)c(Cl)c1` (centres undefined), the Inhibition in the experiment on Plasmodium falciparum [1] was 99%; in the experiment with Plasmodium falciparum [2] it was 98%; with HepG2, 0%.
In the same order, the values of `O=C(NC1CCC(CN2CCC(c3c[nH]c4ccccc34)CC2)CC1)c1ccc(-c2cc(C(F)(F)F)ccc2Cl)o1` (centres undefined) are 100%, 34% and 5%.
Turning to `Cc1ccc(/C=C/C(=O)NC2CCC(CN3CCC(c4c[nH]c5ccccc45)CC3)CC2)cc1` (centres undefined), the Inhibition in the experiment on Plasmodium falciparum [1] is 100%; in the experiment with Plasmodium falciparum [2], 66% and 69%; with HepG2 it was 32% and 41%.
In the case of `COc1cccc(C2(NC[C@@H](O)[C@H](Cc3ccccc3)NC(=O)c3ccccc3)CCCCC2)c1`, the Inhibition in the experiment with Plasmodium falciparum [1] turned out to be 97%; in the experiment on Plasmodium falciparum [2], 67%; with HepG2, 14%.
In the same order, the values of `C/C=C1\CN2CC[C@H]1C[C@H]2[C@H](O)c1ccnc2ccc(OC)cc12` are 100%, 45% and 0%.
Regarding `Cc1ccc(-n2nc(C)c3c2NC(=O)CSC3c2ccsc2)cc1` (centres undefined), the figures for the Inhibition in the experiment with Plasmodium falciparum [1], with Plasmodium falciparum [2] and in the experiment with HepG2 were 97%, 11% and 0%, respectively.
Taken in the same sequence, the figures for `O=C(/C=C/c1ccc(Cl)c(Cl)c1)N1CCC(CN2CCC(c3c(Br)[nH]c4ccccc34)CC2)CC1` were 100%, 99% and 41%.
In the same order, the values of `O=C(/C=C/c1ccc(Cl)c(Cl)c1)NCC1CCCC(CN2CCC(c3c[nH]c4ccccc34)CC2)C1` (centres undefined) are 98%, 43% and 61%.
Taken in the same sequence, the figures for `Cc1[nH]c2cc(Cl)ccc2c1C1=CCN(CCCCC2(C)C(=O)Nc3ccccc32)CC1` (centres undefined) were 94%, 90% and 0%.
In the case of `COCC(=O)N(Cc1cccc(-c2ccc(CNCCc3ccccc3)cc2)c1)C1CCN(Cc2ccccc2)CC1.O=C(O)C(F)(F)F`, the figures for the Inhibition in the experiment with Plasmodium falciparum [1], in the experiment with Plasmodium falciparum [2] and in the experiment on HepG2 were 93%, 45% and 44%, respectively.
For `CC[C@H]1CN2CC[C@H]1C[C@H]2[C@H](O)c1cc(/C=C/c2ccc(F)cc2)nc2ccc(OC)cc12.Cl`, the Inhibition is 99% in the experiment with Plasmodium falciparum [1], 99% in the experiment with Plasmodium falciparum [2] and 55% with HepG2.
On to `CC[C@H]1CN2CC[C@H]1C[C@@H]2[C@@H](O)c1ccnc2ccccc12`, for which the Inhibition in the experiment on Plasmodium falciparum [1] is given as 98%; in the experiment on Plasmodium falciparum [2], 20%; in the experiment on HepG2, 10%.
Taken in the same sequence, the figures for `COc1ccc(CC(C)NCC(O)c2cccc(C(F)(F)F)c2)cc1` (centres undefined) were 98%, 94% and 0%.
In the same order, the values of `CC[C@H]1CN2CC[C@H]1C[C@H]2[C@H](OC(=O)c1ccccc1)c1cc(C#N)nc2ccc(OC)cc12` are 97%, 49% and 19%.
As for `O=C(NC1CCC(CN2CCC(c3c[nH]c4ccccc34)CC2)CC1)c1cc(-c2ccccc2Cl)n(-c2cccc(Cl)c2)n1` (centres undefined), the Inhibition in the experiment on Plasmodium falciparum [1] is 95%; with Plasmodium falciparum [2], 24%; in the experiment with HepG2 it was 58%.
In the case of `CCCc1c(C(=O)NC2CCC(CN3CCC(c4c[nH]c5ccccc45)CC3)CC2)cnn1-c1ccc(Cl)cc1` (centres undefined), the results for the Inhibition with Plasmodium falciparum [1], with Plasmodium falciparum [2] and with HepG2 were 90%, 37% and 53%, respectively.
For the compound `O=C(/C=C/c1cc(C(F)(F)F)ccc1F)N1CCC(CN2CCC(c3c[nH]c4ccccc34)CC2)CC1`, the Inhibition in the experiment on Plasmodium falciparum [1] is 96%; in the experiment on Plasmodium falciparum [2], 14%; in the experiment on HepG2, 22%.
On to `O=C(/C=C/c1ccc(Cl)c(Cl)c1)NC1CCC(N2CCC(c3c[nH]c4ccccc34)CC2)CC1` (centres undefined), for which the Inhibition in the experiment with Plasmodium falciparum [1] was found to be 100%; with Plasmodium falciparum [2], 69%; with HepG2, 41%.
Consider `COc1ccc(OC)c(C(O)CNC(C)C)c1.Cl` (centres undefined), for which the Inhibition with Plasmodium falciparum [1] was found to be 96%; with Plasmodium falciparum [2], 0%; in the experiment with HepG2, 3%.
With `COC(=O)c1sccc1NC(=S)NC1CCC(CN2CCC(c3c[nH]c4ccccc34)CC2)CC1` (centres undefined), the Inhibition was 97% and 100% in the experiment on Plasmodium falciparum [1]; 49% and 54% in the experiment on Plasmodium falciparum [2]; 34% and 25% in the experiment on HepG2.
Consider `CNCCCCCCc1ccc(CC(C)NCC(O)c2cccc(Cl)c2)cc1.Cl` (centres undefined), for which the Inhibition in the experiment with Plasmodium falciparum [1] came to 94%; in the experiment on Plasmodium falciparum [2], 76%; with HepG2 it was 22%.
In the case of `CCCN(CCC)CCOC(=O)C(OCC)(c1ccccc1)c1ccccc1`, the Inhibition with Plasmodium falciparum [1] was 97%; in the experiment on Plasmodium falciparum [2], 0%; with HepG2 it was 0%.
In the case of `COC(=O)c1ccc(CC(C)NCC(O)c2ccc(Cl)c(Cl)c2)cc1` (centres undefined), the Inhibition in the experiment on Plasmodium falciparum [1] is reported as 87%; with Plasmodium falciparum [2], 33%; in the experiment on HepG2 it was 0%.
Taken in the same sequence, the figures for `CCCCCOc1ccc(CC(C)NCC(O)c2cccc(Cl)c2)cc1` (centres undefined) were 100%, 99% and 0%.
In the same order, the values of `NC(=O)CN1CC=C(c2c[nH]c3ccc(Br)cc23)CC1` are 83%, 0% and 30%.
Taken in the same sequence, the figures for `CC(=O)N(Cc1ccccc1-c1cccc(CNCc2ccc3c(c2)OCO3)c1)C1CCN(Cc2ccccc2)CC1.O=C(O)C(F)(F)F` were 85%, 44% and 17%.
As to `Cc1c(C)c2c(c(C)c1O)CC[C@@](C)(C(=O)NC1CCC(CN3CCC(c4c[nH]c5ccccc45)CC3)CC1)O2` (some centres undefined), the values for the Inhibition with Plasmodium falciparum [1], in the experiment on Plasmodium falciparum [2] and in the experiment on HepG2 were 92%, 57% and 29%, respectively.
In the same order, the values of `N#Cc1ccc(N(CC(=O)NCCc2ccc(F)cc2)CC2CC2)c2ccccc12.O=C(O)C(F)(F)F` are 91%, 23% and 28%.
For the compound `Cc1cc(C(=O)NC2CCN(CC3(c4ccc(Cl)cc4)CCC3)CC2)on1`, the Inhibition in the experiment on Plasmodium falciparum [1] stood at 98%; in the experiment with Plasmodium falciparum [2], 95%; with HepG2, 5%.
Taken in the same sequence, the figures for `CC(Cc1ccc(OCCCCOc2ccccc2)cc1)NCCCn1ccnc1` (centres undefined) were 100%, 100% and 100%.
Taken in the same sequence, the figures for `CC[C@H]1CN2CCc3cc(OC)c(OC)cc3[C@@H]2C[C@@H]1C[C@H]1NCCc2c1cc(OC)c(O)c2Cl` were 100%, 100% and 51%.
Taken in the same sequence, the figures for `O=C(NC1CCC(CN2CCC(c3c[nH]c4ccccc34)CC2)CC1)c1[nH]c(=O)[nH]c(=O)c1F` (centres undefined) were 99%, 59% and 5%.
For the compound `COc1cc(C(=O)NC2CCC(CN3CCC(c4c[nH]c5ccccc45)CC3)CC2)cc(Cl)n1` (centres undefined), the Inhibition is 99% with Plasmodium falciparum [1], 45% in the experiment with Plasmodium falciparum [2] and 33% in the experiment on HepG2.
`S=C(NCCc1ccc(Cl)cc1)NC1CCC(CN2CCC(c3c[nH]c4ccccc34)CC2)CC1` (centres undefined): the Inhibition is 100% in the experiment with Plasmodium falciparum [1]; 84% and 34% with Plasmodium falciparum [2]; 42% and 37% with HepG2.
`CN1CC=C(c2c[nH]c3ccc(Sc4ccccc4)cc23)CC1.O=C(O)/C=C/C(=O)O`: the Inhibition in the experiment with Plasmodium falciparum [1] worked out at 98%; with Plasmodium falciparum [2] it was 99%; in the experiment with HepG2 it was 36%.
Taken in the same sequence, the figures for `CCCc1c(C(=O)NC2CCC(CN3CCC(c4c[nH]c5ccccc45)CC3)CC2)cnn1-c1c(Cl)cc(Cl)cc1Cl` (centres undefined) were 100%, 49% and 41%.
Taken in the same sequence, the figures for `Cn1c(C2CC3CCC(C2)N3CC2CCC(NC(=O)/C=C/c3ccc(Cl)c(Cl)c3)CC2)nc2ccccc21` (centres undefined) were 100%, 51% and 50%.
Taken in the same sequence, the figures for `CC(=O)N(Cc1cccc(-c2cccc(CNCc3ccc4c(c3)OCO4)c2)c1)C1CCN(Cc2ccccc2)CC1.O=C(O)C(F)(F)F` were 95%, 21% and 16%.
`O=C(NC1CCN(CC2(c3ccc(Cl)cc3)CCC2)CC1)c1cc[nH]n1`: the values for the Inhibition in the experiment on Plasmodium falciparum [1], in the experiment with Plasmodium falciparum [2] and with HepG2 were 96%, 43% and 0%, respectively.
Taken in the same sequence, the figures for `CC[C@H]1CN2CC[C@@H]1C[C@H]2[C@H](O)c1cc(N2CCC(N3CCCCC3)CC2)nc2ccc(OC)cc12` were 99%, 77% and 0%.
Regarding `COc1ccc(CC(C)NCC(O)c2ccc(Cl)c(Cl)c2)cc1` (centres undefined), the values for the Inhibition in the experiment on Plasmodium falciparum [1], with Plasmodium falciparum [2] and with HepG2 were 98%, 96% and 0%, respectively.
In the case of `CC(=O)N(Cc1ccccc1-c1cccc(CNCCc2ccccc2)c1)C1CCN(Cc2ccccc2)CC1.O=C(O)C(F)(F)F`, the Inhibition in the experiment on Plasmodium falciparum [1] worked out at 89%; in the experiment with Plasmodium falciparum [2] it was 30%; in the experiment on HepG2, 19%.
Taken in the same sequence, the figures for `Cc1[nH]c2ccccc2c1C1CCN(CC2CCC(NC(=O)/C=C/c3ccc(Cl)c(Cl)c3)CC2)CC1` (centres undefined) were 100%, 93% and 15%.
As to `Cc1ccc(C(=O)Nc2ccnc(N(C)C3CCN(Cc4cccc(O)c4)CC3)c2)cn1.O=C(O)C(F)(F)F`, the figures for the Inhibition with Plasmodium falciparum [1], in the experiment on Plasmodium falciparum [2] and with HepG2 were 90%, 1% and 0%, respectively.
Taken in the same sequence, the figures for `C/C=C1\CN2CC[C@H]1C[C@H]2[C@H](O)c1ccnc2ccc(O)cc12` were 98%, 0% and 0%.
In the same order, the values of `CCN(CC)CCOC(=O)C(OC)(c1ccccc1)c1ccccc1` are 97%, 6% and 0%.
In the same order, the values of `CN(c1cc(NC(=O)c2ccc(F)cc2)ccn1)C1CCN(Cc2cccc(O)c2)CC1.O=C(O)C(F)(F)F` are 100%, 82% and 3%.
With `CC(Cc1ccc(NC(=O)[C@H](C)NCCc2cccc(Cl)c2)cc1)NCCc1cccc(Cl)c1.Cl` (some centres undefined), the Inhibition is 100% in the experiment on Plasmodium falciparum [1], 54% with Plasmodium falciparum [2] and 99% with HepG2.
Taken in the same sequence, the figures for `CC(=O)N(Cc1cccc(-c2cccc(CNCCc3ccccc3)c2)c1)C1CCN(Cc2ccccc2)CC1.O=C(O)C(F)(F)F` were 100%, 57% and 22%.
In the same order, the values of `Oc1ccccc1CNCC(O)c1cccc(C(F)(F)F)c1` (centres undefined) are 100%, 97% and 1%.
Taken in the same sequence, the figures for `Cl.O=C(CC1CCCC1)N(CC1CCN(Cc2ccc(C(F)(F)F)cc2)CC1)c1ccc(N2CCOCC2)c(F)c1` were 92%, 97% and 10%.
